In the supplement of paper PMC10515830:
Structures can show the parent of a compound that is named as a salt.

Columns and labels:
Conditions in all cases: 10 µM; exposure time 6 h
[1] = test system: Danio rerio larvae (5 dpf); assay: difference in excitability vs DMSO (percentage points); higher = more excitable than DMSO
Method in brief: (§1)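 Wild-type 5 dpf zebrafish larvae in 96-well plates were given 100 µL egg water containing library compound at 10 µM final for 6 h. After 3 h of exposure, plates at 28.5 ℃ were photographed every 6 s during a 3-h programme of moving lines and 100 ms, 400Hz tones. Z-LaP Tracker (a DeepLabCut model) quantified each behaviour, averaged over 48 larvae per compound. Values are the compound mean minus the DMSO-vehicle control, in percentage points.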

[2] = test system: Danio rerio larvae (5 dpf); assay: difference in startle response vs DMSO (percentage points); higher = stronger startle than DMSO
Method in brief: as §1

[3] = test system: Danio rerio larvae (5 dpf); assay: difference in activity during first hour vs DMSO (percentage points); higher = more activity than DMSO
Method in brief: as §1

[4] = test system: Danio rerio larvae (5 dpf); assay: difference in habituation to acoustic stimuli vs DMSO (percentage points); higher = more habituation than DMSO
Method in brief: as §1

[5] = test system: Danio rerio larvae (5 dpf); assay: difference in combined optomotor response to red, green and blue moving lines vs DMSO (percentage points); higher = stronger optomotor response than DMSO
Method in brief: as §1

| Compound | difference in excitability [1] | difference in startle response [2] | difference in activity during first hour [3] | difference in habituation to acoustic stimuli [4] | difference [5] |
| --- | --- | --- | --- | --- | --- |
| CC1OC2(CS1)CN1CCC2CC1 (stereo not given) [Cevimeline (hydrochloride)] | -6.36 | -3.25 | 16.4 | -3.9 | -1.46 |
| CN(CCOc1ccc(CC2SC(=O)NC2=O)cc1)c1ccccn1 (stereo not given) [Rosiglitazone (maleate)] | 10.7 | -3.19 | 10.3 | -2.4 | -0.752 |
| CC(C)OC(=O)C(C)(C)Oc1ccc(C(=O)c2ccc(Cl)cc2)cc1 [Fenofibrate] | 13.8 | -6.52 | 45.6 | -9.59 | -15.8 |
| Cc1cn([C@H]2C=C[C@@H](CO)O2)c(=O)[nH]c1=O [Stavudine] | 7.17 | -2.71 | -1.82 | 5.47 | 4.85 |
| Nc1nc(F)nc2c1ncn2[C@@H]1O[C@H](COP(=O)(O)O)[C@@H](O)[C@@H]1O [Fludarabine Phosphate] | 2.14 | -0.759 | 3.53 | -5.41 | 6.27 |
| Oc1ccc(C2CNCCc3c2cc(O)c(O)c3Cl)cc1 (stereo not given) [Fenoldopam (mesylate)] | 9.9 | -2.3 | 4.74 | -1.52 | -1.12 |
| COC1=CC(=O)C[C@@H](C)[C@]12Oc1c(Cl)c(OC)cc(OC)c1C2=O [Griseofulvin] | 3.76 | 5.64 | 19.9 | 2.87 | 8.4 |
| Nc1ncn([C@@H]2O[C@H](CO)[C@@H](O)[C@H]2O)c(=O)n1 [5-Azacytidine] | 6.01 | -4.41 | -3.91 | -4.6 | 0.0811 |
| Cc1ccc(-c2cc(C(F)(F)F)nn2-c2ccc(S(N)(=O)=O)cc2)cc1 [Celecoxib] | 6.16 | -9.06 | 2.67 | -10.4 | -6.28 |
| Cc1ccc(Sc2ccccc2N2CCNCC2)c(C)c1 [Vortioxetine (hydrobromide)] | -0.102 | 7.18 | -8.07 | -14.1 | -11.4 |
| NCCCC(O)(P(=O)(O)O)P(=O)(O)O [Alendronate (sodium hydrate)] | -4.92 | 0.325 | -3.96 | -4.98 | 5.9 |
| O=C(CCCN1CCC(O)(c2ccc(Cl)cc2)CC1)c1ccc(F)cc1 [Haloperidol] | 17.7 | -2.56 | 12.4 | -7.67 | -5.9 |
| C[C@H](Nc1ncnc2nc[nH]c12)c1cc2cccc(Cl)c2c(=O)n1-c1ccccc1 | -1.93 | 2.84 | 12.8 | 2.7 | 8.44 |
| NS(=O)(=O)c1cc2c(cc1C(F)(F)F)NCNS2(=O)=O [Hydroflumethiazide] | 2.46 | 7.8 | 0.32 | -1.14 | -2.31 |
| N=C(N)N/N=C/c1c(Cl)cccc1Cl [Guanabenz (hydrochloride)] | 1.72 | 17.3 | -12.1 | 5.15 | 8.58 |
| CC(C)(C)NCC(O)c1ccc(O)c(CO)c1 (stereo not given) [Salbutamol (hydrochloride)] | 7.67 | -7.77 | 15.5 | -0.991 | 4.05 |
| CC1(C)O[C@@H]2C[C@H]3[C@@H]4CCC5=CC(=O)C=C[C@]5(C)[C@H]4[C@@H](O)C[C@]3(C)[C@]2(C(=O)CO)O1 [Desonide] | -1.81 | -1.62 | 0.404 | 6.53 | 1.67 |
| CN(C)CC[C@@H](c1ccc(Cl)cc1)c1ccccn1 [Dexchlorpheniramine (maleate)] | 5.44 | 3.98 | -18.8 | 1.79 | -3.17 |
| CCCCCCCC/C=C\CCCCCCCC(=O)NCCO [Oleoyl Ethanolamide] | 3.95 | 1.17 | 2.47 | -3.04 | -0.503 |
| O=NN(CCCl)C(=O)NCCCl [Carmustine] | -3.21 | 2.25 | 1.68 | 0.0979 | 11.5 |
| CC(O)C(O)[C@H]1CNc2nc(N)[nH]c(=O)c2N1 (stereo partly drawn) [(6R)-5,6,7,8-tetrahydro-L-Biopterin (hydrochloride)] | 0.358 | -1.51 | -0.551 | 1.85 | 6.59 |
| Nc1nc(=O)c2c([nH]1)NC[C@H](CNc1ccc(C(=O)N[C@@H](CCC(=O)O)C(=O)O)cc1)N2C=O [L-Folinic Acid (calcium salt)] | -3.02 | -0.777 | -9.87 | -0.456 | -0.774 |
| CC(C)N1CCN(c2ccc(OCC3COC(Cn4cncn4)(c4ccc(Cl)cc4Cl)O3)cc2)CC1 (stereo not given) [Terconazole] | 18 | -1.46 | 2.36 | -6.11 | 0.243 |
| CCCN(CCc1cccs1)[C@H]1CCc2c(O)cccc2C1 [Rotigotine] | 20.1 | -3.78 | -23.8 | -14.4 | -15.9 |
| CN(C)CCC(c1ccc(Br)cc1)c1ccccn1 (stereo not given) [Brompheniramine (maleate)] | 4.19 | -2.92 | -11.7 | -3.69 | 7.28 |
| CN1CCN(C2=Nc3ccccc3Oc3ccc(Cl)cc32)CC1 [Loxapine (succinate)] | 20.5 | -13.4 | 43.6 | -11 | -0.239 |
